In paper PMC7862700, “An all-to-all approach to the identification of sequence-specific readers for epigenetic DNA modifications on cytosine” one finds binding signal data, which are given here for one sequence.

What all share (test): DAPPL (digital affinity profiling via proximity ligation, sequencing); 10 mM Tris-HCl pH 7.5, 50 mM NaCl, 1 mM DTT, 4% glycerol, room temperature, 30 min; GST-TFs on glutathione beads, 16-mer random dsDNA library, 0.1% formaldehyde crosslink after washing; high values mean tight binding
Common to all, as to conditions: protein: recombinant; tags: N-terminal GST; dsDNA, one strand shown

One experiment deals with T1, ELK4 (Homo sapiens, UniProt P28324-2 1-405).
T1 sequence: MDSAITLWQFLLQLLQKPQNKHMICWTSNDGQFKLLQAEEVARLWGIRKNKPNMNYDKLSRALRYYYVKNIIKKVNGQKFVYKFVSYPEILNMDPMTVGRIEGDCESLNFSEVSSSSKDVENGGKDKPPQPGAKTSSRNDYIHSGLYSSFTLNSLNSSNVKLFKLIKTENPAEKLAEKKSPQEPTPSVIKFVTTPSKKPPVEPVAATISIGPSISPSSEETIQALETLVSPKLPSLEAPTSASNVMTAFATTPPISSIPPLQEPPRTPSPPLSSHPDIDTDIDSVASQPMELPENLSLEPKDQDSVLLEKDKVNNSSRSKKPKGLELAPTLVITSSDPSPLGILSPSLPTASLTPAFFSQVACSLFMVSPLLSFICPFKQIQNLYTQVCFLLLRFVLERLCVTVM
The method, boiled down: (§1)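 Each value of binding signal is a hexamer's read frequency for a factor divided by the same hexamer's frequency in the tag-only sample. Barcoded, bead-captured GST fusions of human transcription factors made in yeast were pooled with that sample and incubated with 200 nmole of a random double-stranded 16-mer DNA library in Tris/NaCl/DTT/glycerol buffer at room temperature for 30 min. Washing, 0.1% formaldehyde crosslinking, proximity ligation, PCR and Illumina NextSeq500 sequencing followed.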

In the next experiment the target is T2, ETV2 (Homo sapiens, UniProt O00321 1-342).
T2 sequence: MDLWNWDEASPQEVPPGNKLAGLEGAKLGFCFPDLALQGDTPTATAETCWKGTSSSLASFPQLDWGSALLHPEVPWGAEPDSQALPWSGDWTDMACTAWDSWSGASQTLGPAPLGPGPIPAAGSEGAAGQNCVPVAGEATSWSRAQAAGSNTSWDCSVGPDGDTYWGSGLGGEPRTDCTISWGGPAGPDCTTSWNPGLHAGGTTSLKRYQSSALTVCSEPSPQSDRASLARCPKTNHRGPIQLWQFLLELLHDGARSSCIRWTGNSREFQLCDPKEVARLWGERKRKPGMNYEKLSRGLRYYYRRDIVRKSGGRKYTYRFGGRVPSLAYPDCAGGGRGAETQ
The procedure, abridged: as §1

Another experiment addresses T3, ELF3 (Homo sapiens, UniProt P78545 1-371).
T3 sequence: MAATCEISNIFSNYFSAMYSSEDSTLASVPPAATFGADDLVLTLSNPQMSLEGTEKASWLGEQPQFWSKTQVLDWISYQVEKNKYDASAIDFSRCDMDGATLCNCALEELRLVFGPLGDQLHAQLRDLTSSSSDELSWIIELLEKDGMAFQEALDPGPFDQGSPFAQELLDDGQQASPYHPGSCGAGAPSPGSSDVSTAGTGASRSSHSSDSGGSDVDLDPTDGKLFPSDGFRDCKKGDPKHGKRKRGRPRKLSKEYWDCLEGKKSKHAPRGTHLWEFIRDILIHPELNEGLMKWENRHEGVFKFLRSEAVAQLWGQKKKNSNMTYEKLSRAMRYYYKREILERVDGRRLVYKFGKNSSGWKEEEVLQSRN
The procedure, abridged:
as §1

The target of the next experiment is CRX (Homo sapiens, UniProt O43186 1-299). The method, boiled down:
as §1

The target of another experiment is ETV1 (Homo sapiens, UniProt P50549 1-477). The method, boiled down: as §1
A further experiment concerns the target T4, ERF (Homo sapiens, UniProt P50548 1-548).
T4 sequence: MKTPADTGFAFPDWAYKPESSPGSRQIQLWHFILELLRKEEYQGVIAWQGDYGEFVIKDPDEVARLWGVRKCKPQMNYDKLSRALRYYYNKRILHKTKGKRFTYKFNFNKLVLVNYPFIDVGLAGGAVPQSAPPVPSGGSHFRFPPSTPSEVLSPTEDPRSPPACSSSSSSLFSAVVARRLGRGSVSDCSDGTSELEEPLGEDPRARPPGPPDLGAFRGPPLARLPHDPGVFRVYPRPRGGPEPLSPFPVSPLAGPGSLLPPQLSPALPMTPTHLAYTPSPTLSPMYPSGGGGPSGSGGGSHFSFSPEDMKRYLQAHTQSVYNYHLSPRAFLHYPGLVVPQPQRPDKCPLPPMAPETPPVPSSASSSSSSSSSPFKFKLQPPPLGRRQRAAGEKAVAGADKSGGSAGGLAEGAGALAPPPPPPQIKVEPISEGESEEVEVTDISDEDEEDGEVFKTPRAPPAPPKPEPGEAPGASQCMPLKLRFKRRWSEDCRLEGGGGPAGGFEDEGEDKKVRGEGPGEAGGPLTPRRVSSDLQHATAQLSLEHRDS
The procedure, abridged: as §1

For another experiment, the target named is T5, ETV3L (Homo sapiens, UniProt Q6ZN32 1-361).
T5 sequence: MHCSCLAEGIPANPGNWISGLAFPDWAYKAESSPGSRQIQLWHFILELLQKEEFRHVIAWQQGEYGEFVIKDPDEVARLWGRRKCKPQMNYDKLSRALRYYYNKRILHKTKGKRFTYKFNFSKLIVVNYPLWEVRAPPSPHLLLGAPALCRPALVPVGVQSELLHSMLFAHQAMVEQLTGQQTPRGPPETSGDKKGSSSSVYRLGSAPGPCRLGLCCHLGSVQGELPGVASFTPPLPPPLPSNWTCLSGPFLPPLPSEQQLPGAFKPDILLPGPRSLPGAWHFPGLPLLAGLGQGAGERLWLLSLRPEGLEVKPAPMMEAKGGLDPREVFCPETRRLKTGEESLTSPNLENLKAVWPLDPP
The procedure, abridged: as §1

The next experiment addresses T6, ETS2 (Homo sapiens, UniProt P15036 1-469).
T6 sequence: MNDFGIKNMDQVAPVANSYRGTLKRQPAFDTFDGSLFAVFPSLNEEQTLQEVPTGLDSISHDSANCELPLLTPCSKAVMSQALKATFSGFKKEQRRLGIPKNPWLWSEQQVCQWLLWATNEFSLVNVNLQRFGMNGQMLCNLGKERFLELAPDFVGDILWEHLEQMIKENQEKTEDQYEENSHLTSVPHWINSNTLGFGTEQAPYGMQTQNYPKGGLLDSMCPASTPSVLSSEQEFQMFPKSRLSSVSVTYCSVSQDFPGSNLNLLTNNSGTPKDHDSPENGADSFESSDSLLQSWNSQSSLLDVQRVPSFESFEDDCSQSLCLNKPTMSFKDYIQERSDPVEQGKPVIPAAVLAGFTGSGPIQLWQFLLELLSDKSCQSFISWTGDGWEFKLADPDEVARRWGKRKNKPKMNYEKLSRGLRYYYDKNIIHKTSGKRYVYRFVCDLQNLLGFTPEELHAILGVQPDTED
The method, boiled down:
as §1

The target of a further experiment is T7, ETV7 (Homo sapiens, UniProt Q9Y603 1-341).
T7 sequence: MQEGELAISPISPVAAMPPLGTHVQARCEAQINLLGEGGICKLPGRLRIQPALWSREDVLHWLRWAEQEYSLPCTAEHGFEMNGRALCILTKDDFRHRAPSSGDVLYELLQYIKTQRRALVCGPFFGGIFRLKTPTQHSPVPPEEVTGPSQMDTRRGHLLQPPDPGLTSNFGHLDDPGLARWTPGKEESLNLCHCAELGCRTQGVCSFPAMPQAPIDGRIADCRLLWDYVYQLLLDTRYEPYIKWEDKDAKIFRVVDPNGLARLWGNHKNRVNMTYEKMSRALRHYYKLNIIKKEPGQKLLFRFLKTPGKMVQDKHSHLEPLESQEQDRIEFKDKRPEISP
The procedure, abridged: as §1

The next experiment deals with T8, ELF5 (Homo sapiens, UniProt Q9UKW6-2 1-255).
T8 sequence: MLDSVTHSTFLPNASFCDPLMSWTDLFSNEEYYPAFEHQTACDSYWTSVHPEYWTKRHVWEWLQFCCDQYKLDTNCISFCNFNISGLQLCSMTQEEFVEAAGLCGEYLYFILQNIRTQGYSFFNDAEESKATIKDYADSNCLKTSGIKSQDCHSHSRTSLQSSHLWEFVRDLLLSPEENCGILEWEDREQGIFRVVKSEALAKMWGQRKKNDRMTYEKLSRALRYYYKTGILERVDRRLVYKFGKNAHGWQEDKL
The procedure, abridged:
as §1

Another experiment has as its target T9, ETV3 (Homo sapiens, UniProt P41162-2 1-143).
T9 sequence: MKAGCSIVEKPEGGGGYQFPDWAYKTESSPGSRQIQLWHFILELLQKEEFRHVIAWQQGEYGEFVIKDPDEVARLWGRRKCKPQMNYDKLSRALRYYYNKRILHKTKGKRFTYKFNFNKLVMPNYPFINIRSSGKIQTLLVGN
The method, boiled down: as §1

A further experiment addresses ETV6 (Homo sapiens, UniProt P41212 1-452). The procedure, abridged:
as §1

Sequence of ETV6 (P41212 whole entry): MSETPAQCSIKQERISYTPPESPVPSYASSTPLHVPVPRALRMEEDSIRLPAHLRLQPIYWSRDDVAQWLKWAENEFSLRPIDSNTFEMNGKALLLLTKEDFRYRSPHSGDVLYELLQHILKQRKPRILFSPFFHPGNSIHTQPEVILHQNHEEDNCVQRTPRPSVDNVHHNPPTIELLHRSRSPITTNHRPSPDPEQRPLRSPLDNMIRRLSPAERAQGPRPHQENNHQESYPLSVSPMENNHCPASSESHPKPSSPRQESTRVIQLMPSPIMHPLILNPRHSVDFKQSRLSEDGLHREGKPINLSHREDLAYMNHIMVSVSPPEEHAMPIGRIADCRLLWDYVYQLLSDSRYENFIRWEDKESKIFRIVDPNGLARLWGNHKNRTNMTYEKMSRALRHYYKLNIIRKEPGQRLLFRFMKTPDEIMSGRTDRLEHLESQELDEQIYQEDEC
Sequence of ETV1 (P50549 whole entry): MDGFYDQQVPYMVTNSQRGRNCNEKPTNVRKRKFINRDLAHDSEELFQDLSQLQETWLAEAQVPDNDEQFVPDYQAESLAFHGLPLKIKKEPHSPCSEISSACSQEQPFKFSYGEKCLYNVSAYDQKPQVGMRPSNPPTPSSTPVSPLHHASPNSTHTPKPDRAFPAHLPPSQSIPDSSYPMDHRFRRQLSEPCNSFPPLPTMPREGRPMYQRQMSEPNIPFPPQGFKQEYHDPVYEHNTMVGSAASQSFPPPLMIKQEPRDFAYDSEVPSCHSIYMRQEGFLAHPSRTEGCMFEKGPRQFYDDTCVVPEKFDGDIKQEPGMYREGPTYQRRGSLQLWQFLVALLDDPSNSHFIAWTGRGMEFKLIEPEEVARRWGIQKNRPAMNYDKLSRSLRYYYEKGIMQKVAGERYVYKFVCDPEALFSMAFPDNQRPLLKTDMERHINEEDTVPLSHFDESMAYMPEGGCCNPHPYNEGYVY
Sequence of CRX (O43186 whole entry): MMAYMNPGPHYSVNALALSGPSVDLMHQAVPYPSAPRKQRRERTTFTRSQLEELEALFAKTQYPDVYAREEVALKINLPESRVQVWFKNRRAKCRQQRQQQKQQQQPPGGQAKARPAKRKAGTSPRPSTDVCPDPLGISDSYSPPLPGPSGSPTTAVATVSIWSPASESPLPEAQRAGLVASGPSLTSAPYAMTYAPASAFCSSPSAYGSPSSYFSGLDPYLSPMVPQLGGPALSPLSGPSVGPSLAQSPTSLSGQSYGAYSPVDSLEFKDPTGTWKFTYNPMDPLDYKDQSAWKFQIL

Take TACAGC: the binding signal with ELK4 was 1.02 fold enrichment (6-mer frequency, TF over GST control); with ETV2, 1.12 fold enrichment (6-mer frequency, TF over GST control); in the experiment with ELF3, 1.16 fold enrichment (6-mer frequency, TF over GST control); in the experiment with CRX, 1.07 fold enrichment (6-mer frequency, TF over GST control); in the experiment with ETV1 it was 1.03 fold enrichment (6-mer frequency, TF over GST control); with ERF, 1.16 fold enrichment (6-mer frequency, TF over GST control). For the same sequence, the binding signal with ETV3L was 1.08 fold enrichment (6-mer frequency, TF over GST control); in the experiment with ETS2 it was 1.1 fold enrichment (6-mer frequency, TF over GST control); with ETV7 it was 1.09 fold enrichment (6-mer frequency, TF over GST control); with ELF5 it was 1.07 fold enrichment (6-mer frequency, TF over GST control); in the experiment with ETV3 it was 1.02 fold enrichment (6-mer frequency, TF over GST control); with ETV6, 1.1 fold enrichment (6-mer frequency, TF over GST control).
